Shown are actives, neighbours in structure and some others; about 2.9% of the full set was active somewhere.
B2AR ag – beta2AR agonists driving receptor internalization, primary screen, cell-based, FAP fluorogen, flow cytometry; Beta-2 adrenergic receptor (Homo sapiens), P07550; Am2.2-beta2AR cells; response, % (no concentration beside the values); hit rate 0.43% among 340,000; AID 504454, 2011;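 active means response above a set limit, near 3 SD of response in nonfluorescent compounds, cut at about 42% in these data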
NadD inh – inhibitors of S. aureus NadD, primary screen, biochemical, colorimetric, uHTS; Nicotinate-nucleotide adenylyltransferase NadD (Staphylococcus aureus N315); purified NadD enzyme, colorimetric absorbance read-out; inhibition, % at 20 µM; AID 602399, 2012; hit rate 0.78% among 360,000; in the data active means inhibition above about 26%
Granule exo inh – LAMP-1 surface exposure blockers, TALL-104 cells – cell-based, flow cytometry, MLPCN library, primary screen; TALL-104 LAMP-1 surface exposure; cells stimulated with thapsigargin and PMA; inhibition, % at 10 µM; hit rate 0.66% among 360,000; AID 651702, 2012;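 active means inhibition above about 55%, limit read from the data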
PP1 inh – PP1-alpha phosphatase inhibitors, primary screen, counter-screen for PP5 inhibitor project, biochemical, fluorescence, OMFP substrate, single point; purified PP1alpha; Serine/threonine-protein phosphatase PP1-alpha catalytic subunit (Homo sapiens), P62136; AID 2235, 2010; hit rate 0.9% among 320,000; inhibition, % at 6.7 µM;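 active means inhibition above the mean inhibition of all tested compounds plus 3 SD, computed separately for each screening campaign, cut at about 15% in these data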
Target sequence (P62136 whole entry, looked up): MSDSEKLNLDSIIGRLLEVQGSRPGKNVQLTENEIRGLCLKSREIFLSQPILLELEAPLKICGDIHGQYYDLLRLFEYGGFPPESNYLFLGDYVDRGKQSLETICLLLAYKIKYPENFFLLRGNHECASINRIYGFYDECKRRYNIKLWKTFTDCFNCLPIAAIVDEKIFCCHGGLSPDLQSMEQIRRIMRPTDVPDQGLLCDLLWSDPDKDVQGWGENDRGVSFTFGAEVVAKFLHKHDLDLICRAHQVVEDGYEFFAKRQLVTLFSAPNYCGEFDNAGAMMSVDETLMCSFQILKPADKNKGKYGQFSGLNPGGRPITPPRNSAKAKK
GRK2 inh – compounds blocking aptamer binding on GRK2 – biochemical, human GRK2, bead flow cytometry, HTS, primary screen | Beta-adrenergic receptor kinase 1 (Homo sapiens), P25098 | FAM-aptamer displacement from GRK2 | inhibition of aptamer binding, % at 10 µM | hit rate 0.59% among 330,000 | AID 488847, 2010;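 active means inhibition of aptamer binding above 40%, roughly 3 SD of noise, on plates passing a quality check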;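 further: median bead fluorescence of bound FAM aptamer so fluorescent compounds give negative values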
NadD conf – inhibitors of S. aureus NadD, confirmation, biochemical, colorimetric, single concentration. shares compounds with NadD inh. purified S. aureus NadD, colorimetric enzyme assay. inhibition, % at 20 µM. hit rate 13% among 2,000. AID 624309, 2012; in the data active means inhibition mostly above about 42%, no sharp cut-off; inactive means mostly below about 42%
* = called active by the depositor; . = no result shown.

SMILES	B2AR ag	NadD inh	Granule exo inh	PP1 inh	GRK2 inh	NadD conf
N#C/C(=C\Nc1ccc2cn[nH]c2c1)c1nc(-c2ccccc2)cs1	2.5	34.8*	-2.3	.	.	0.8
O=C(Nc1ccc(Cl)c(Cl)c1)Nc1ccc([N+](=O)[O-])cn1	-12.1	34.1*	-4.2	-3.4	0.0	6.0
CSc1nnc2ccc(-c3cccs3)nn12	-11.6	-6.5	-1.4	1.0	1.0	.
N#C/C(=C\Nc1ccc2cn[nH]c2c1)c1nc(-c2ccc(Cl)cc2)cs1	-13.6	40.0*	24.7	11.9	1.0	3.3
CN1CCc2c(sc(/N=C/c3c[nH]c4ccccc34)c2C#N)C1	-18.6	44.0*	-4.7	-1.2	0.0	-14.0
CC(C)C[C@H]1CNC(=S)N1C[C@H]1CCCN1C[C@H](Cc1ccccc1)N1C[C@H](Cc2ccc(O)cc2)N(CC2CCCCC2)C1=S	.	35.2*	25.1	.	.	-0.3
COc1cccc(NC(=O)CSc2nnnn2C2CCCCC2)c1	-20.7	2.6	0.1	.	.	.
CCOc1ccc(-c2nnc(SCC(=O)Nc3ccc4c(c3)c3ccccc3n4CC)n2N)cc1	5.6	30.6*	-5.2	7.9	0.0	23.3
O=c1[nH]c(C2CCN(S(=O)(=O)c3ccc(C(F)(F)F)cc3)CC2)nc2c1nnn2Cc1cccc(F)c1	5.7	31.3*	-6.3	-0.8	0.0	20.4
COc1cc(C#Cc2c(-c3cncn3C)n(C)c3ccc(-c4ccc(OC)nc4)cc23)cc(OC)c1	18.5	35.7*	-7.7	3.6	4.0	14.3
CC(C)C[C@H]1CN(CCCC[C@H]2CNC(=O)C(=O)N2Cc2ccccc2)C(=O)C(=O)N1CCc1ccc(O)cc1	.	12.2	-3.8	.	.	.
Cc1cc(SCC(=O)c2cccc([N+](=O)[O-])c2)nc(=O)[nH]1	-0.5	33.1*	-0.5	4.3	0.0	34.4
O=C(Cc1ccccc1F)Nc1cc(S(=O)(=O)N2CCCC2)ccc1Cl	0.0	-4.4	2.1	1.5	2.0	.
Cc1ccc(-n2[nH]c(C)c(C=Nc3ccc(S(=O)(=O)Nc4nccs4)cc3)c2=O)cc1C	25.2	41.8*	-0.9	4.2	0.0	51.8*
O=C(c1ccc2ccccc2n1)N(CCO)Cc1ccccc1	-6.5	-6.4	-1.8	4.1	1.0	.
Cc1ccc(C(=O)N2CCN(c3ncnc4c(-c5ccccc5)nsc34)CC2)cc1	.	.	.	-2.7	0.0	.
CC(C)(C)n1nc2c(c1NC(=O)c1ccc(S(=O)(=O)N3CCCC3)cc1)CSC2	8.6	31.2*	1.5	6.1	2.0	47.7*
O=[N+]([O-])c1cnc(N2CCCCC2)c([N+](=O)[O-])c1	-0.6	-4.2	1.2	0.3	1.0	.
CN(Cc1ccccc1)c1nc(-c2cccc([N+](=O)[O-])c2)nc2ccccc12	-0.2	6.6	0.5	-2.7	0.0	.
CCNCc1ccccc1OCc1ccccc1	-3.8	-3.1	-2.4	-2.6	1.0	.
C#CCN(C[C@H]1[C@H](OC(=O)NCc2ccc(OC)c(OC)c2)[C@H](OC(=O)NCc2ccc(OC)c(OC)c2)C[C@H]2C(=O)N(c3ccccc3)C(=O)[C@@H]12)S(=O)(=O)c1ccc(C)cc1	.	-2.7	-3.8	.	.	.
CCc1nnc(NS(=O)(=O)c2ccc(N=Cc3c(C)[nH]n(-c4ccc(Cl)cc4)c3=O)cc2)s1	4.4	30.5*	7.9	0.4	1.0	47.2*
Nc1[nH]c(C(=O)c2ccccc2)c(-c2ccc(Cl)cc2Cl)c1C(=O)c1ccc(Cl)c(Cl)c1	.	35.5*	1.7	.	.	4.8
NC(=O)c1c(NC(=O)COC(=O)c2ccc(S(=O)(=O)Nc3ccccc3)cc2)sc2c1CCCC2	-1.3	34.6*	-0.8	6.5	0.0	26.4
COC(=O)CCCC1=CC2=CC(=O)C(C)(OC(=O)CCc3ccccc3)C(=O)C2=CO1 (centres undefined)	7.7	41.4*	1.6	-6.1	31.0	72.2*
SMILES	B2AR ag	NadD inh	Granule exo inh	PP1 inh	GRK2 inh	NadD conf
CCCCCc1c(-c2ccc(F)cc2F)ncn1CCc1ccccc1OC	.	4.7	21.0	.	.	.
C/C(=N\NC(=O)c1ccn(C)n1)c1cccc(NC(=O)c2ccc(C)s2)c1	-1.5	-3.6	-2.9	-0.9	1.0	.
C[C@@H](c1ccccc1)N1C[C@@H](COCc2ccccc2)Oc2cc(N3CCC[C@H]3C(N)=O)ccc2S1(=O)=O	.	-5.2	6.0	.	.	.
Cc1ccc(NC(=O)c2cc(C(=O)c3cc(Cl)ccc3O)cn(-c3ccc(C)cc3)c2=O)cc1	24.1	31.1*	-1.0	3.2	0.0	-10.7
CC(=O)c1cccc(NC(=O)C2Cc3c(-c4cccc(C(N)=O)c4)ccnc3O2)c1 (centres undefined)	.	-1.4	5.5	.	.	.
Cc1ccc([N+](=O)[O-])cc1NC(=O)C[n+]1ccccc1	-0.2	-12.1	4.6	-8.5	5.0	.
CCCCC(CC)CNC(=O)CC1Nc2c3ccccc3nc(=S)n2C1=O (centres undefined)	1.4	0.4	-4.5	6.7	0.0	.
CCN(CC)C(=O)COc1c(-c2ccco2)oc2ccccc2c1=O	-23.9	-3.8	-13.1	2.7	2.0	.
FC(F)(F)c1ccccc1Cc1c(-c2ccco2)nc2ccc(Br)cn12	.	37.0*	10.9	.	.	11.0
O=C(Nc1nc(-c2ccccn2)cs1)c1cc2ccccc2o1	6.1	8.2	-1.0	10.3	6.0	.
O=C(C[C@H]1C[C@H](C(=O)N2CCCCC2)[C@@]2(CCc3ccccc3)c3[nH]c4ccc(Cl)cc4c3CCN2C1=O)NCCCn1ccnc1	9.1	30.6*	35.1	.	0.0	0.8
CCc1nnc(NC(=O)CCC(=O)N2CCC(Cc3ccccc3)CC2)s1	11.0	8.6	-0.3	0.9	1.0	.
CC(C)c1ccc(CN2CCC(Oc3ccc(C(=O)N4CCCC4)cc3)CC2)cc1	3.6	-0.2	0.1	-0.7	0.0	.
